# Key:
# Test in all cases: DAPPL (digital affinity profiling via proximity ligation, sequencing); 10 mM Tris-HCl pH 7.5, 50 mM NaCl, 1 mM DTT, 4% glycerol, room temperature, 30 min; GST-TFs on glutathione beads, 16-mer random dsDNA library, 0.1% formaldehyde crosslink after washing; high values mean tight binding
# [1] = target: T1, FLI1 (Homo sapiens, UniProt Q01543 1-452); settings: protein: recombinant; tags: N-terminal GST; dsDNA, one strand shown
# T1 sequence: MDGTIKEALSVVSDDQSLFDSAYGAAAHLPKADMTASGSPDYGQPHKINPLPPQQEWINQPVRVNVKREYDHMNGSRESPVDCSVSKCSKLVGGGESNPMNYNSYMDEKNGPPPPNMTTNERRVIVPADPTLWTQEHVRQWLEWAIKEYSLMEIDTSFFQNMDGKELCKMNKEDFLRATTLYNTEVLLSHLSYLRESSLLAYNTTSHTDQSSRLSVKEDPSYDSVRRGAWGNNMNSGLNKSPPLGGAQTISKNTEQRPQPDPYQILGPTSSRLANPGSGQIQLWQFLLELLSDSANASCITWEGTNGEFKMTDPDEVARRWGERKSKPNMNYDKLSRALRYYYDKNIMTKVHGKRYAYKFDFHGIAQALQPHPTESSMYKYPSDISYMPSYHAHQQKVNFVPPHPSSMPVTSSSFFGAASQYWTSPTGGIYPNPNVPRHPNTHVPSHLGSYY
# Method in brief: (§1)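 Binding signal is given per hexamer as its read frequency for a factor divided by its frequency in the tag-only sample. GST-fused human transcription factors were expressed in yeast, captured on glutathione beads, barcoded with DNA and pooled with that sample, then incubated with 200 nmole of a 16-mer random double-stranded DNA library in Tris/NaCl/DTT/glycerol buffer for 30 min at room temperature. The pools were then washed, crosslinked, proximity-ligated, amplified by PCR and sequenced on an Illumina NextSeq500.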
# [2] = target: T2, ELK1 (Homo sapiens, UniProt P19419 1-428); settings: protein: recombinant; tags: N-terminal GST; dsDNA, one strand shown
# T2 sequence: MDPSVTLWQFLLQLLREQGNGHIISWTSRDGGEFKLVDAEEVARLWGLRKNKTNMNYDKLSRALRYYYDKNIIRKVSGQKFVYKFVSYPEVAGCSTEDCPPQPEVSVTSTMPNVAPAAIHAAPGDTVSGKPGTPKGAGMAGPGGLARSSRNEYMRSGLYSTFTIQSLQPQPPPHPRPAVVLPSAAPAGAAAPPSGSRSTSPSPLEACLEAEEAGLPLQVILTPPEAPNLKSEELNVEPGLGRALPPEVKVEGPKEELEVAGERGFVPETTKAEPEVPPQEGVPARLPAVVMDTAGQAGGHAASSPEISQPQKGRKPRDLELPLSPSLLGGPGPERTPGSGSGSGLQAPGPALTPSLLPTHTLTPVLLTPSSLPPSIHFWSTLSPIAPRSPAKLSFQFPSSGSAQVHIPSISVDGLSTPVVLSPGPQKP
# Method in brief: as §1
# [3] = target: T3, GABPA (Homo sapiens, UniProt Q06546 1-454); settings: protein: recombinant; tags: N-terminal GST; dsDNA, one strand shown
# T3 sequence: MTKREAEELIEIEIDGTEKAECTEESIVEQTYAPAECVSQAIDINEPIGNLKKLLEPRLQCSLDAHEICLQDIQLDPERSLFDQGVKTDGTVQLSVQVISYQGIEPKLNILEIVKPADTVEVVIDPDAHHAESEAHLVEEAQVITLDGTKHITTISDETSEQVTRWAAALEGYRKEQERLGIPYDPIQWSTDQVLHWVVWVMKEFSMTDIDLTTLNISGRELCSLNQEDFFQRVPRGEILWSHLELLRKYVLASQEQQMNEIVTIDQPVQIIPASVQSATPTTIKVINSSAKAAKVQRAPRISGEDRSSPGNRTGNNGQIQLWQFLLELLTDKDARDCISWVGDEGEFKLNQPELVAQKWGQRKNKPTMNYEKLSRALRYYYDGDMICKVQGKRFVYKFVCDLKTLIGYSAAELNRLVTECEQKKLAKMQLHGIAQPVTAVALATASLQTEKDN
# Method in brief: as §1
# [4] = target: T4, ERG (Homo sapiens, UniProt P11308 1-479); settings: protein: recombinant; tags: N-terminal GST; dsDNA, one strand shown
# T4 sequence: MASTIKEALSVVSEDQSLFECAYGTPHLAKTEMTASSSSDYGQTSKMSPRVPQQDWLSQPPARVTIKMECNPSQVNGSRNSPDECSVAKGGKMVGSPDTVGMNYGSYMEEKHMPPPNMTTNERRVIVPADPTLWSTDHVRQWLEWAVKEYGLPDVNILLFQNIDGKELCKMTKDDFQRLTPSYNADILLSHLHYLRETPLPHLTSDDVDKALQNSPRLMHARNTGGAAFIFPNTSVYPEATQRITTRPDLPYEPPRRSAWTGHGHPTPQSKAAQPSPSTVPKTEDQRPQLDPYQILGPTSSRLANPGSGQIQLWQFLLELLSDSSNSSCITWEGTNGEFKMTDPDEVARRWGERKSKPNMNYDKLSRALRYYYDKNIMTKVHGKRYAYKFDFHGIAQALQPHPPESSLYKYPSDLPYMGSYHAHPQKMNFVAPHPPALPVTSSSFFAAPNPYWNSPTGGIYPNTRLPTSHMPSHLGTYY
# Method in brief: as §1
# [5] = target: ELF1 (Homo sapiens, UniProt P32519 1-619); settings: protein: recombinant; tags: N-terminal GST; dsDNA, one strand shown
# Chain of ELF1 (P32519 whole entry): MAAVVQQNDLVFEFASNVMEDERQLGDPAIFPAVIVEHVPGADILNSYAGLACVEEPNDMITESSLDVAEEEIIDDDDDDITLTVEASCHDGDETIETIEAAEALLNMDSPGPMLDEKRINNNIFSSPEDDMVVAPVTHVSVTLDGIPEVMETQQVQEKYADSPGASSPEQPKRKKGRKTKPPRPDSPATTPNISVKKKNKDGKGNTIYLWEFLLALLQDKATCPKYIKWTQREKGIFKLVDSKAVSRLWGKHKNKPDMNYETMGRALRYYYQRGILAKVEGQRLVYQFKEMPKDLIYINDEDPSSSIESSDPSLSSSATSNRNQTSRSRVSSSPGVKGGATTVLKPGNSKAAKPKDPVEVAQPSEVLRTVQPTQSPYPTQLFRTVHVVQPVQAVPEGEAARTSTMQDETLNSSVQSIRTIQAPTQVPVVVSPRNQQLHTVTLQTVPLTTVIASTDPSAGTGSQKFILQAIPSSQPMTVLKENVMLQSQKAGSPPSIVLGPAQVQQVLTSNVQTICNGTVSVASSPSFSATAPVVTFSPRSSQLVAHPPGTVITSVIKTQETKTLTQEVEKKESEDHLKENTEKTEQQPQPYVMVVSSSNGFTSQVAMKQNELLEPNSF
# Method in brief: as §1
# [6] = target: T5, EHF (Homo sapiens, UniProt Q9NZC4 1-300); settings: protein: recombinant; tags: N-terminal GST; dsDNA, one strand shown
# T5 sequence: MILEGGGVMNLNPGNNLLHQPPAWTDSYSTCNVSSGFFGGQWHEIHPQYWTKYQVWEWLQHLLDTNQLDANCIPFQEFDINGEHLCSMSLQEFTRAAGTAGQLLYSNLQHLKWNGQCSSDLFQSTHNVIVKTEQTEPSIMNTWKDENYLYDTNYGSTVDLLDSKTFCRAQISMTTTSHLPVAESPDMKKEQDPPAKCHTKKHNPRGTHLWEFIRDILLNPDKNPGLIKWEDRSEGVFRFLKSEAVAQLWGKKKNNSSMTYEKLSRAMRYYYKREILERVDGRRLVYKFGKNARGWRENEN
# Method in brief: as §1
# [7] = target: SPI1 (Homo sapiens, UniProt P17947 1-270); settings: protein: recombinant; tags: N-terminal GST; dsDNA, one strand shown
# Method in brief: as §1
# [8] = target: SPIB (Homo sapiens, UniProt Q01892 1-262); settings: protein: recombinant; tags: N-terminal GST; dsDNA, one strand shown
# Chain of SPIB (Q01892 whole entry): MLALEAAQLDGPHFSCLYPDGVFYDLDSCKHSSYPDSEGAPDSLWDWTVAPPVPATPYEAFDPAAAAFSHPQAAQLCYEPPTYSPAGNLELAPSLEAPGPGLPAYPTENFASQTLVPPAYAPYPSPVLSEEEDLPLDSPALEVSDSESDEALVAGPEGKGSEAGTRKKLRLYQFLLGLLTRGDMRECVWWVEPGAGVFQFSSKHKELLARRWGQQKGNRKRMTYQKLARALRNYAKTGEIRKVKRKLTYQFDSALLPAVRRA
# Method in brief: as §1
# [9] = target: T6, ELK3 (Homo sapiens, UniProt P41970 1-407); settings: protein: recombinant; tags: N-terminal GST; dsDNA, one strand shown
# T6 sequence: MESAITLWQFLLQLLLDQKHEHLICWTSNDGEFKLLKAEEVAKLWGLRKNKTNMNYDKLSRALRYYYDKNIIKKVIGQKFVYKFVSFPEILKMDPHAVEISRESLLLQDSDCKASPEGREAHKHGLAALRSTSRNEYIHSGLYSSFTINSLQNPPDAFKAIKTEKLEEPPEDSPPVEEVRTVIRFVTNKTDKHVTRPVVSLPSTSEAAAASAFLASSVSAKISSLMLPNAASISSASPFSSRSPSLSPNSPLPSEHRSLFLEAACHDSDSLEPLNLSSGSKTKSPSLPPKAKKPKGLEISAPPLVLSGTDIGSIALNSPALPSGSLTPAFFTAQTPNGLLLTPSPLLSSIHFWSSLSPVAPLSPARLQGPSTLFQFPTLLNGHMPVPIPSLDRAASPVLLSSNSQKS
# Method in brief: as §1
# [10] = target: T7, FEV (Homo sapiens, UniProt Q99581 1-238); settings: protein: recombinant; tags: N-terminal GST; dsDNA, one strand shown
# T7 sequence: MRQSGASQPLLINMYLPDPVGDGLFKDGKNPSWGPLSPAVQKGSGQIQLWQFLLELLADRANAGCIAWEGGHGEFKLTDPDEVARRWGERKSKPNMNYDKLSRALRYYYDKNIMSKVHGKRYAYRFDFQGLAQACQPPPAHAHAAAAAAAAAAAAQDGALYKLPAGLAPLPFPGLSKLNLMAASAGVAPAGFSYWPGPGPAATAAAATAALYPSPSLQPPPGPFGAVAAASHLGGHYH
# Method in brief: as §1
# [11] = target: ETV5 (Homo sapiens, UniProt P41161 1-510); settings: protein: recombinant; tags: N-terminal GST; dsDNA, one strand shown
# Chain of ETV5 (P41161 whole entry): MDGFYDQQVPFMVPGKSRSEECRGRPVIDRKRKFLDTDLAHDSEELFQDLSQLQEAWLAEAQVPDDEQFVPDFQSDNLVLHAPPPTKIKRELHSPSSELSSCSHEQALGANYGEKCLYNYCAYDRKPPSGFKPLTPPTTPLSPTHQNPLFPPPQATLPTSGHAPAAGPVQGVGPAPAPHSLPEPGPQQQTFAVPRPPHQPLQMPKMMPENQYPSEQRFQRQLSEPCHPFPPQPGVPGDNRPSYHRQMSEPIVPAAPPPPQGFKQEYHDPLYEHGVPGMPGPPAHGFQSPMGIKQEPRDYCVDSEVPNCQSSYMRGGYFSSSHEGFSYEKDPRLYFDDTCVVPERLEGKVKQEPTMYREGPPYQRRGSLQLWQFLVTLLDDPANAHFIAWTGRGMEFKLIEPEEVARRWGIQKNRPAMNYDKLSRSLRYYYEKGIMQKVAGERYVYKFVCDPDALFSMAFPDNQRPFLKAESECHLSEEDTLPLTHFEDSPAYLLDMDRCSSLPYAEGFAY
# Method in brief: as §1
# [12] = target: HSF1 (Homo sapiens, UniProt Q00613 1-529); settings: protein: recombinant; tags: N-terminal GST; chain copies: 3; dsDNA, one strand shown
# Chain of HSF1 (Q00613 whole entry): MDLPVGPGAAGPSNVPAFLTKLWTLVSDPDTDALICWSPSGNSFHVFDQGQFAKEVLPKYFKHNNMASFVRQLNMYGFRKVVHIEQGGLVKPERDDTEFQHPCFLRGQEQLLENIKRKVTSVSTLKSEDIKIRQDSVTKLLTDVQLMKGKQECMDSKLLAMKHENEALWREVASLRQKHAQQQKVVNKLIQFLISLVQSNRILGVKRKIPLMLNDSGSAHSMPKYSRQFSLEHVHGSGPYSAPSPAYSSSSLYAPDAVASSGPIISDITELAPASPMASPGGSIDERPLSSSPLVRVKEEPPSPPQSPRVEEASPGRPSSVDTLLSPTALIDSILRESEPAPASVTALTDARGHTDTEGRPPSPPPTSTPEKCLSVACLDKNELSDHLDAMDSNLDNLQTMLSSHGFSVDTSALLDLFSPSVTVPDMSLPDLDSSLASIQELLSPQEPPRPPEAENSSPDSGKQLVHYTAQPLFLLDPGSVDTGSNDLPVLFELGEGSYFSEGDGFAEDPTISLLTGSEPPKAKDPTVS
# Method in brief: as §1
# [13] = target: T8, SPIC (Homo sapiens, UniProt Q8N5J4 1-248); settings: protein: recombinant; tags: N-terminal GST; dsDNA, one strand shown
# T8 sequence: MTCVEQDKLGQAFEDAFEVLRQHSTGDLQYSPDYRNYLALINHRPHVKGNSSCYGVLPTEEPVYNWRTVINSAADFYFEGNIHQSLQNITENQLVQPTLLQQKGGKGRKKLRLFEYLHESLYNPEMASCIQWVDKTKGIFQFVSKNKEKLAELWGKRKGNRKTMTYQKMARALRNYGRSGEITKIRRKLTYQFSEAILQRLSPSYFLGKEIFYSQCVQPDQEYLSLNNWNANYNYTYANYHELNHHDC
# Method in brief: as §1
# [14] = target: ELF4 (Homo sapiens, UniProt Q99607 1-663); settings: protein: recombinant; tags: N-terminal GST; dsDNA, one strand shown
# Chain of ELF4 (Q99607 whole entry): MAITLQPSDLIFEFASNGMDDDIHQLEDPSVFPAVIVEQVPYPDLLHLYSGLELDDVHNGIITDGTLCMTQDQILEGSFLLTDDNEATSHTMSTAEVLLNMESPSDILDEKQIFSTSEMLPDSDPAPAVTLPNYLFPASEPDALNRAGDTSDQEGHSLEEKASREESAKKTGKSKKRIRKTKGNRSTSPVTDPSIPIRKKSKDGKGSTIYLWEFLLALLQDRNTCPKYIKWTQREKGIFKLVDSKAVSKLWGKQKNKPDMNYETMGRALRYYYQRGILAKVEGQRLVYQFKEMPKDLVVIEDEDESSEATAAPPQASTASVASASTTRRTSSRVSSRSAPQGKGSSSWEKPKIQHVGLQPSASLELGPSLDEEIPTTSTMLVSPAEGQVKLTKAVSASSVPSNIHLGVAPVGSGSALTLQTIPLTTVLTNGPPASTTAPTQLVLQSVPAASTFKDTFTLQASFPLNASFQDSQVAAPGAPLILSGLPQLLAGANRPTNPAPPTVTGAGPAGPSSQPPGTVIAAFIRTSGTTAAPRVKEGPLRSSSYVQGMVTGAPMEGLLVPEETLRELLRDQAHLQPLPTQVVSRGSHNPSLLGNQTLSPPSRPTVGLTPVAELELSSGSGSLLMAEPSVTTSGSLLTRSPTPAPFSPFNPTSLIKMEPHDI
# Method in brief: as §1
# [15] = target: T9, ELK4 (Homo sapiens, UniProt P28324-2 1-405); settings: protein: recombinant; tags: N-terminal GST; dsDNA, one strand shown
# T9 sequence: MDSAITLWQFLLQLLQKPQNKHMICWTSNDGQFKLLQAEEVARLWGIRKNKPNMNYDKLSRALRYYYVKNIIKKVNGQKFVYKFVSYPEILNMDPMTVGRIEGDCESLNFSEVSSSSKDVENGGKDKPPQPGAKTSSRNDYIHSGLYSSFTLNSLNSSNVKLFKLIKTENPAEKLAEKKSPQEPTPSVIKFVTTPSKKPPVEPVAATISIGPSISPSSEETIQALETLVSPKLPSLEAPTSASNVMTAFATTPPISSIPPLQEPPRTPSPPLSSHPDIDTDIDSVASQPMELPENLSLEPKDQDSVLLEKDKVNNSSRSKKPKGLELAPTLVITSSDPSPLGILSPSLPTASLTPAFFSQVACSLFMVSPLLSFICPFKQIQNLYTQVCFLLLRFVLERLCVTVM
# Method in brief: as §1
# [16] = target: T10, ETV2 (Homo sapiens, UniProt O00321 1-342); settings: protein: recombinant; tags: N-terminal GST; dsDNA, one strand shown
# T10 sequence: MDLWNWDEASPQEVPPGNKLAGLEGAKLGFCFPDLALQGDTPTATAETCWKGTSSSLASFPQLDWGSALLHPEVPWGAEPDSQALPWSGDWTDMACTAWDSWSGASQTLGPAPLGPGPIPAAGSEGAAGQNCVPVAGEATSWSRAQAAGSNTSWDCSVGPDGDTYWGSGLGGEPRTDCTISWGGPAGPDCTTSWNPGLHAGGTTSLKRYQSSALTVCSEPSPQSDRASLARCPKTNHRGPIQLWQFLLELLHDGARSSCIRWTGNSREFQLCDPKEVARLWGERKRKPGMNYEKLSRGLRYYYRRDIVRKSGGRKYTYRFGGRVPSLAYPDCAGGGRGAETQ
# Method in brief: as §1
# [17] = target: T11, ELF3 (Homo sapiens, UniProt P78545 1-371); settings: protein: recombinant; tags: N-terminal GST; dsDNA, one strand shown
# T11 sequence: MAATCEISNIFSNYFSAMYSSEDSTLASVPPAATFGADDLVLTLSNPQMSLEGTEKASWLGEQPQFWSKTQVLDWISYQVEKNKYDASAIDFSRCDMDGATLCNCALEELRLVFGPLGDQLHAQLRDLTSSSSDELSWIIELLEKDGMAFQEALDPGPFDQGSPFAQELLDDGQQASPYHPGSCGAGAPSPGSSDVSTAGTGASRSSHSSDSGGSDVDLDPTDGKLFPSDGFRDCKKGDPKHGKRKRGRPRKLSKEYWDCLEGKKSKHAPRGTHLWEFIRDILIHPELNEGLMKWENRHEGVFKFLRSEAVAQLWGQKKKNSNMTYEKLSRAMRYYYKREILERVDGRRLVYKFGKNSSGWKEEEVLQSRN
# Method in brief: as §1
# [18] = target: CRX (Homo sapiens, UniProt O43186 1-299); settings: protein: recombinant; tags: N-terminal GST; dsDNA, one strand shown
# Chain of CRX (O43186 whole entry): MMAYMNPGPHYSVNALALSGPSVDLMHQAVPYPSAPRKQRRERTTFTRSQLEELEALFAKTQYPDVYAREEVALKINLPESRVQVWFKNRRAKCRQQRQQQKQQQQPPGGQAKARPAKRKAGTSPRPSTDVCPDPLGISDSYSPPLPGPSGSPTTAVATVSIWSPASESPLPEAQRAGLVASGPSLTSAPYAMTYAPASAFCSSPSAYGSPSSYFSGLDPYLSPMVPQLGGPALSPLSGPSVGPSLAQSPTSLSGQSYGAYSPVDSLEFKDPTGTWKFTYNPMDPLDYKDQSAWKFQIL
# Method in brief: as §1
# [19] = target: ETV1 (Homo sapiens, UniProt P50549 1-477); settings: protein: recombinant; tags: N-terminal GST; dsDNA, one strand shown
# Chain of ETV1 (P50549 whole entry): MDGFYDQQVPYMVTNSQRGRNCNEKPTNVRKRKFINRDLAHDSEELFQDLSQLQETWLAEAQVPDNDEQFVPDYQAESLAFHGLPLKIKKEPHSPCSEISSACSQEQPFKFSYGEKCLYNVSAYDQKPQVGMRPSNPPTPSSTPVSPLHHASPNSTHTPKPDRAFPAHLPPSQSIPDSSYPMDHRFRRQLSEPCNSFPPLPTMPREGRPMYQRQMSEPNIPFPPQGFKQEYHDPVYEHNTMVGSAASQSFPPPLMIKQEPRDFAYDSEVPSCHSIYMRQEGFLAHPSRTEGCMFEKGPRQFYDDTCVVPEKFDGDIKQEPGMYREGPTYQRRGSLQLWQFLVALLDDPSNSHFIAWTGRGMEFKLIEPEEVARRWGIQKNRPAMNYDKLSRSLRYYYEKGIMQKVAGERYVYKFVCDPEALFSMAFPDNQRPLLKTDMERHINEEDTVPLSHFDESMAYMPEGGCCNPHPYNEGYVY
# Method in brief: as §1
sequence,measurement,setting,value
ACTCCG,binding signal,[1],"1.48 fold enrichment (6-mer frequency, TF over GST control)"
same,binding signal,[2],"1.5 fold enrichment (6-mer frequency, TF over GST control)"
same,binding signal,[3],"1.58 fold enrichment (6-mer frequency, TF over GST control)"
same,binding signal,[4],"1.43 fold enrichment (6-mer frequency, TF over GST control)"
same,binding signal,[5],"1.48 fold enrichment (6-mer frequency, TF over GST control)"
same,binding signal,[6],"1.42 fold enrichment (6-mer frequency, TF over GST control)"
same,binding signal,[7],"1.45 fold enrichment (6-mer frequency, TF over GST control)"
same,binding signal,[8],"1.44 fold enrichment (6-mer frequency, TF over GST control)"
same,binding signal,[9],"1.56 fold enrichment (6-mer frequency, TF over GST control)"
same,binding signal,[10],"1.49 fold enrichment (6-mer frequency, TF over GST control)"
same,binding signal,[11],"1.44 fold enrichment (6-mer frequency, TF over GST control)"
same,binding signal,[12],"1.16 fold enrichment (6-mer frequency, TF over GST control)"
same,binding signal,[13],"1.35 fold enrichment (6-mer frequency, TF over GST control)"
same,binding signal,[14],"1.58 fold enrichment (6-mer frequency, TF over GST control)"
same,binding signal,[15],"1.4 fold enrichment (6-mer frequency, TF over GST control)"
same,binding signal,[16],"1.4 fold enrichment (6-mer frequency, TF over GST control)"
same,binding signal,[17],"1.33 fold enrichment (6-mer frequency, TF over GST control)"
same,binding signal,[18],"1.04 fold enrichment (6-mer frequency, TF over GST control)"
same,binding signal,[19],"1.47 fold enrichment (6-mer frequency, TF over GST control)"

# Source: article PMC7862700, “An all-to-all approach to the identification of sequence-specific readers for epigenetic DNA modifications on cytosine”
